{
  "source": "PubChem BioAssay (NCI)",
  "note": "Compounds without any hit were thinned out: in the full panel of roughly 83,000, 20% have a hit.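 Note: values are percent growth. 100 is the growth of untreated cells, values between 100 and 0 indicate rising inhibition; between -100 and 0 indicates cell death.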 The source made the active and inactive calls.",
  "data": [
    {"test_system": "SK-MEL-28 melanoma", "experiment": "NCI-60 one-dose screen, 48 h (100 = growth as untreated, 0 = no growth, -100 = all killed)", "settings": "10 µM", "protocol": "Growth inhibition of the SK-MEL-28 human tumor cell line is measured as a screen for anti-cancer activity. Cells are grown in 96 well plates and exposed to the test compound for 48 hours. Compounds are tested at a single concentration, which is 10^-5 M for most compounds. The reported endpoint is percent growth (GI% or GIPRCNT), where numbers from 0 - 100% represent growth inhibition, and numbers from -100% - 0 represent cell death. For example, a value of 40 represents 60% growth inhibition. A value of 0 means no net growth occurred over the course of the experiment. A value of -40 indicates 40% of cells at the beginning of the experiment died by the end of the experiment. A value of -100 means all cells are dead at the end of the experiment.\nNCI-60 Human Tumor Cell Lines Screen was performed using the standard one-dose NCI protocol, which is described in more detail at https://dtp.cancer.gov/discovery_development/nci-60/default.htm.\nCompounds with GIPRCNT values below 10 were considered active. Activity score was based on GIPRCNT using the following formula: […]\nScore is 0 for GIPRCNT values of 100 or above, 50 for GIPRCNT values of 0, and 100 for GIPRCNT values of -100.", "values": [
      {"smiles": "CN1CCN(c2ccc(Nc3nc(NCCCNC(=O)c4ccc(Cl)cc4)c4sccc4n3)cc2)CC1", "growth": "89.1% (inactive)"},
      {"smiles": "O=C(c1ccc(O)cc1)C1[C@H](c2ccc(Br)cc2)[C@@H](c2ccccc2)NC12C(=O)Nc1ccccc12", "note": "(stereo not given in full)", "growth": "78.5% (inactive)"},
      {"smiles": "CCOC(=O)c1c(CSc2ccccc2)n(C)c2cc(CN(C)C)c(O)c(CN(C)C)c12", "growth": "48.6% (inactive)"},
      {"smiles": "COc1cccc(-c2ccc(/C=N/NC(=O)c3[nH]c4ccc(Br)cc4c3-c3ccccc3)o2)c1", "growth": "42.5% (inactive)"},
      {"smiles": "CN1CCc2c(sc3ncnc(N/N=C/c4cn(-c5ccccc5)nc4-c4ccc(Cl)cc4)c23)C1", "growth": "45% (inactive)"},
      {"smiles": "COc1ccc([C@H]2C(C(=O)c3ccc(Cl)cc3)C3(N[C@@H]2c2ccccc2)C(=O)Nc2ccc(Br)cc23)cc1", "note": "(stereo not given in full)", "growth": "18.9% (inactive)"},
      {"smiles": "CC1=C(C(=O)OC(C)C)C(c2ccc(O)cc2)NC(=S)N1", "note": "(stereo not given)", "growth": "109% (inactive)"},
      {"smiles": "CC(=C(c1ccc(OCCN2CCCCC2)cc1)c1ccc(OCCN2CCCCC2)cc1)c1ccccc1", "growth": "-93.9% (active)"},
      {"smiles": "O=C(NO)c1ccc(CN2CCN(c3nc(-c4ccccc4)c4ccccc4n3)CC2)cc1", "growth": "24.1% (inactive)"},
      {"smiles": "Cc1noc2c(Cc3ccccc3)nn(CC(=O)N/N=C/c3ccc(Br)cc3)c(=O)c12", "growth": "99.5% (inactive)"},
      {"smiles": "O=c1[nH]c2ccccc2cc1CSc1ccc(Nc2nccc(-c3ccc4ccccc4c3)n2)cc1", "growth": "65.7% (inactive)"},
      {"smiles": "O=c1cc(-c2ccccc2)oc2cc(OCCCNCc3ccccc3)cc(O)c12", "growth": "-88.8% (active)"},
      {"smiles": "CN(CCF)c1ccc(/C=C/C(=O)c2ccc(N)cc2O)cc1", "growth": "101% (inactive)"},
      {"smiles": "Cc1nc(Nc2nc(C)c3ccc(OCCN4CCOCC4)cc3n2)[nH]c(=O)c1C", "growth": "-21.3% (active)"},
      {"smiles": "CC(C)(C)Nc1nc2cc(Cl)c(Cl)cc2nc1S(C)(=O)=O", "growth": "62.3% (inactive)"},
      {"smiles": "CC(=O)Nc1ccc(-n2cnc3cc(-c4ccc(O)cc4)ccc32)cc1F", "growth": "49.4% (inactive)"},
      {"smiles": "O=C(CNc1nc(-c2ccccc2)cs1)Nc1ccc([N+](=O)[O-])cc1Cl", "growth": "62.1% (inactive)"},
      {"smiles": "O=C(O)CCCCCCCCCCN1C(=O)/C(=C/c2cnc(-c3ccccc3)s2)SC1=S", "growth": "97.4% (inactive)"},
      {"smiles": "O=C(COc1ccc(NC(=O)Nc2ccc(Cl)cc2)cc1)N=Nc1c(O)[nH]c2ccc([N+](=O)[O-])cc12", "growth": "-4.38% (active)"},
      {"smiles": "COc1ccc(N(C)c2cc(C#N)nc3ccccc23)cc1/C=C/C(=O)NO", "growth": "-73.8% (active)"},
      {"smiles": "COc1ccc2cc([C@H](C)C(=O)NCc3ccccc3)ccc2c1", "growth": "64.4% (inactive)"},
      {"smiles": "CC(=O)Nc1ccc(-n2cnc3cc(-c4ccc(NS(C)(=O)=O)cc4)ccc32)cc1", "growth": "85.3% (inactive)"},
      {"smiles": "CC1(c2ccccc2)NC(=O)N(CC(=O)Nc2ccc(C(=O)/C=C/c3ccc(Cl)cc3)cc2)C1=O", "note": "(stereo not given)", "growth": "15.8% (inactive)"},
      {"smiles": "COc1ccc(-c2nc(S(=O)(=O)c3ccccc3)c(S(C)(=O)=O)o2)cc1", "growth": "-82.9% (active)"},
      {"smiles": "O=C(NCCCCCCCCCC[P+](c1ccccc1)(c1ccccc1)c1ccccc1)c1ccc(-n2nc(-c3ccccc3O)nc2-c2ccccc2O)cc1", "growth": "-93.8% (active)"},
      {"smiles": "N[C@@H](CSSC[C@H](N)C(=O)Nc1ccc(OCC2CCCC2)cc1)C(=O)Nc1ccc(OCC2CCCC2)cc1", "growth": "-99% (active)"},
      {"smiles": "COc1cnc2c(c1)C(=O)c1c-2n(CCCNC(C)C)c(=O)c2cc(OC)c(OC)cc12", "growth": "94% (inactive)"},
      {"smiles": "Cc1ccc(NC(=O)NCn2c(=O)[nH]c3ccccc3c2=O)cc1", "growth": "94.5% (inactive)"},
      {"smiles": "Cc1ccc(/C=C(\\C#N)n2nnc3c(F)cccc32)cc1", "growth": "28.8% (inactive)"},
      {"smiles": "CCCCCc1ccc(S(=O)(=O)Nc2cc(-c3csc(N(C)C(C)=O)n3)ccc2N2CCN(C)CC2)cc1", "growth": "11.8% (inactive)"},
      {"smiles": "O=C(Nc1nc2ccccc2s1)c1ccc(Br)cc1", "growth": "90.7% (inactive)"},
      {"smiles": "C#Cc1ccc(S(=O)(=O)Nc2cccc(-c3csc(NC(C)=O)n3)c2)cc1", "growth": "89.4% (inactive)"},
      {"smiles": "COc1ccc2[nH]c(O)c(N=NC(=O)COc3ccc(NC(=O)Nc4ccc(Cl)c(Cl)c4)cc3)c2c1", "growth": "-59.8% (active)"},
      {"smiles": "CC1(c2ccccc2)NC(=O)N(CC(=O)Nc2ccc(C(=O)/C=C/C=C/c3ccccc3)cc2)C1=O", "note": "(stereo not given)", "growth": "70.9% (inactive)"},
      {"smiles": "C/C(=N\\N=C\\c1ccc(Cl)c([N+](=O)[O-])c1)c1ccc2c(c1)Nc1ccccc1S2", "growth": "60.9% (inactive)"},
      {"smiles": "C/C(=N\\NC(N)=S)c1ccc(Nc2nc(SC(C)C)nc(-c3ccccc3)c2C#N)cc1", "growth": "80.9% (inactive)"},
      {"smiles": "CCOP(=O)(OCC)O[C@H]1CC[C@]2(C)[C@H]3CC[C@@H]4[C@@H]([C@](C)(O)CCC=C(C)C)CC[C@@]4(C)[C@]3(C)CC[C@H]2C1(C)C", "growth": "48.8% (inactive)"},
      {"smiles": "CN1CCN(c2ccc(C(=O)/C=C/c3ccc(C#N)cc3)cc2)CC1", "growth": "108% (inactive)"},
      {"smiles": "COc1cc(NC(=O)CSc2nnc(-c3ccc4nc(-c5ccc(Cl)cc5)[nH]c4c3)o2)cc(OC)c1OC", "growth": "70.5% (inactive)"},
      {"smiles": "COc1nccnc1NS(=O)(=O)c1ccc(NC2=C(Cl)C(=O)c3nc(C)ccc3C2=O)cc1", "growth": "121% (inactive)"}
    ]}
  ]
}
